Measured values published in PubChem BioAssay (NCI).
The panel holds about 79,000 compounds, 15% with a hit somewhere; the sample as a whole holds those more often. Activity calls are given as the source filed them. No stated cut-off is given here; in the data, active means growth inhibition above about 70%; inactive means the rest.

Key:
[1] = NCI Yeast Anticancer Drug Screen. Data for the rad50 strain (AID 155);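 further: 0% = growth of vehicle-only cultures of the same strain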; conditions: S. cerevisiae rad50 strain growth inhibition; at 50.0 µM; stronger effect = higher value
Outline: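 Cells are treated with compound, grown, and their growth is then scored against vehicle-only cultures of the same repair-deficient yeast strain.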

[2] = NCI Yeast Anticancer Drug Screen. Data for the mec2-1 strain (AID 157); conditions: S. cerevisiae mec2-1 strain, at 50.0 µM, stronger effect = higher value
Outline: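 Cells of the genetically defined mec2-1 yeast strain are incubated with test compound. Inhibition of growth is calculated against vehicle-treated controls.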

[3] = NCI Yeast Anticancer Drug Screen. Data for the sgs1 mgt1 strain (AID 161);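 further: 0% = growth of cultures given vehicle only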; conditions: S. cerevisiae sgs1 mgt1 strain, at 50.0 µM, stronger effect = higher value
Outline: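 Read-out: growth inhibition vs vehicle controls. Cells: mutant yeast strain deficient in DNA damage repair.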

[4] = NCI Yeast Anticancer Drug Screen. Data for the cln2 rad14 strain (AID 165);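 further: 0% = growth equal to vehicle treated cultures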; conditions: S. cerevisiae cln2 rad14 strain, at 50.0 µM, stronger effect = higher value
Outline: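 The screen exposed genetically defined yeast (cln2 rad14) to test compounds and scored growth inhibition relative to vehicle-treated controls.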

[5] = NCI Yeast Anticancer Drug Screen. Data for the bub3 strain (AID 167); conditions: S. cerevisiae bub3 mutant strain, at 50.0 µM, stronger effect = higher value
Outline: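 Part of a panel of yeast mutants defective in DNA damage repair or cell cycle regulation. Each strain is grown with compound, and inhibition is calculated relative to solvent-treated cultures.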

[6] = NCI Yeast Anticancer Drug Screen. Data for the mlh1 rad18 strain (AID 175); conditions: S. cerevisiae mlh1 rad18 strain growth inhibition; at 50.0 µM; stronger effect = higher value
Outline: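 Compound-treated yeast growth, normalised to vehicle controls. Strain bears defined DNA repair mutations.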

Measured: growth inhibition

O=S(=O)(O)CS(=O)(=O)O
inactive: [1] -21.9% | [2] -2.3% | [3] 8.3% | [4] -26.4% | [5] 4.9% | [6] -1.15%

Cc1cc(C)nc(NS(=O)(=O)c2ccc(NC(=O)c3ccc(Cl)c4c(Nc5ccc(S(=O)(=O)Nc6nc(C)cc(C)n6)cc5)c5ccccc5nc34)cc2)n1
inactive: [1] 28.1% | [2] 41.3% | [3] 27.8% | [4] 34.2% | [5] 27.8% | [6] 30.4%

C=CCSc1ccc(Cl)cc1[N+](=O)[O-]
inactive: [1] 18.8% | [2] -3.4% | [3] 6.05% | [4] -8.45% | [5] 4% | [6] 0.3%

O=Cc1ccc(-c2ccc(S(=O)(=O)O)cc2)o1
inactive: [1] -35.5% | [2] 6.85% | [3] -41.3% | [4] 25.8% | [5] 3.55% | [6] -3.2%

O=S(=O)(O)O.[NH-]CC1(C[NH-])CCCCC1.[Pt+2]
inactive: [1] -13% | [2] 17.9% | [3] -3.15% | [4] -0.7% | [5] -28.6% | [6] -46.4%

CCCCCC1CC[N-]CC1.CCCCCC1CC[N-]CC1.N#C[S-].N#C[S-].[Cu]
inactive: [1] 33.4% | [2] 12.7% | [3] 5% | [4] -33.1% | [5] -16.7% | [6] 24.1%

O=S(O)CCCCCSSSCCCCCS(=O)O
inactive: [1] 8.2% | [2] 8.8% | [3] -2.8% | [4] -10.4% | [5] 9.05% | [6] 44.7%

CCC/C(Cl)=N\OC(=O)Nc1ccc(OC(F)(F)F)cc1
active: [3] 91%
inactive: [1] 24% | [2] 24.8% | [4] 20.1% | [5] 28.8% | [6] 58.6%

CNc1ccccc1C(=O)N/N=C/c1ccc(O)c(OC)c1
inactive: [1] 3% | [2] 5.65% | [3] 0.85% | [4] 2.55% | [5] 37.4% | [6] -19.6%

CC1=C(c2cc(C(=O)Nc3cc(C)ccc3C)nc(N)n2)Sc2ccccc2N1
inactive: [1] 5.25% | [2] -10.8% | [3] -25.8% | [4] -18.1% | [5] -13.1% | [6] -10.8%

CCC(O)C(O)(c1ccccc1)c1ccccc1 (stereo unspecified)
inactive: [1] 4.05% | [2] 8% | [3] -8.8% | [4] -2.75% | [5] -1.2% | [6] -6.7%

COC(=O)c1c(C(=O)c2ccccc2)nnn1-c1cccc(C(F)(F)F)c1
inactive: [1] -14.1% | [2] -32.7% | [3] -19% | [4] -3.85% | [5] -28.7% | [6] 0.35%

Clc1ccc(N2C(c3ccccc3)=N[C@@H](N3CCOCC3)[C@@H]2N2CCOCC2)cc1
inactive: [1] -13.2% | [2] -15.9% | [3] -9.95% | [4] -30.9% | [5] -1.5% | [6] -4.7%

CN(C)C=Nc1cc2c3c(c1)CCCN3CCC2
inactive: [1] 10.8% | [2] -0.5% | [3] 13.3% | [4] 11.8% | [5] -2.6% | [6] 31.4%

C/C=C(/C)C(=O)O[C@H]1CC[N+]2([O-])CC=C(COC(=O)[C@@](O)([C@H](C)OC)C(C)(C)O)[C@H]12 (stereo partly specified)
inactive: [1] -13.1% | [2] -5.1% | [3] -3.45% | [4] 7.5% | [5] 6.75% | [6] 12.5%

COc1c2c(c(OC)c3c(=O)c4ccccc4[nH]c13)OCO2
inactive: [1] 12.6% | [2] -8.85% | [3] 26.9% | [4] -2.25% | [5] 18.2% | [6] 22.9%

CC(=O)N1C(=O)C2(Nc3cccnc3N2)c2ccccc21 (stereo unspecified)
inactive: [1] -4.85% | [2] 16.4% | [3] -1.8% | [4] -1.35% | [5] -0.95% | [6] -16.1%

CN(CCSCC(N)C(=O)O)CCSCC(N)C(=O)O (stereo unspecified)
inactive: [1] 5% | [2] 11.2% | [3] 0.7% | [4] 29.4% | [5] -58% | [6] 28.6%

COc1ccccc1NC(=O)Oc1ccc(C#N)cc1
inactive: [1] 7.2% | [2] -14.5% | [3] 15% | [4] -1.8% | [5] 9.75% | [6] 0.4%

c1ccc(CN2C3C4N(Cc5ccccc5)C2C2N(Cc5ccccc5)C(C(N2Cc2ccccc2)N4Cc2ccccc2)N3Cc2ccccc2)cc1
inactive: [1] 10.1% | [2] 2.35% | [3] 21.9% | [4] 3.2% | [5] 11.8% | [6] -3.6%

O=C(NC(CC(NC(=O)OCc1ccccc1)NC(=O)OCc1ccccc1)NC(=O)OCc1ccccc1)OCc1ccccc1
inactive: [1] -2.55% | [2] 7.1% | [3] -0.1% | [4] 5.6% | [5] 0.85% | [6] -4.55%

O=C1c2ccccc2C(=O)N1/N=C1/SC(=Nc2ccccc2)C(=Nc2ccccc2)N1c1ccccc1
inactive: [1] 6.3% | [2] 0% | [3] 15% | [4] 26.4% | [5] 14.8% | [6] 20.1%

CCn1nnc2c(C(N)=O)ncn2c1=O
inactive: [1] 0.6% | [2] -38.7% | [3] -44.1% | [4] 14.1% | [5] -14.8% | [6] -16.6%

CCCCCCCCOCCS(=O)(=O)O
inactive: [1] 13.4% | [2] -18.6% | [3] -0.15% | [4] -22.6% | [5] -10.8% | [6] 35.8%

O=C(O)c1ccccc1C(=O)c1ccc(F)c2ccccc12
inactive: [1] 11% | [2] 26.9% | [3] 18.6% | [4] 21.1% | [5] 3.75% | [6] 10.7%

COc1ccccc1C/C(=N/O)c1ccccc1OC
inactive: [1] 3.65% | [2] -2.8% | [3] 14.1% | [4] 15.6% | [5] -3.8% | [6] 4.35%

CC(O)C(O)C(O)C(O)C#N (stereo unspecified)
inactive: [1] 20.6% | [2] 18% | [3] 12.2% | [4] 11% | [5] 0.15% | [6] 10.1%

CCCCCCCCCCCCCCCCS(=O)(=O)N/N=C(\c1ccc(C(C)C)cc1)N1CCOCC1
inactive: [1] 1.3% | [2] -18.4% | [3] 12.7% | [4] 9.3% | [5] -1.5% | [6] 5.75%

N/N=C1\CCCc2c1no[n+]2[O-]
inactive: [1] 6.05% | [2] -4.05% | [3] -0.5% | [4] 4% | [5] -9.9% | [6] 3.2%

CSC12CC3C(=O)C=C[C@@H](O)[C@@H]3N1C(=O)C1(SC)CC3C(=O)C=C[C@@H](O)[C@@H]3N1C2=O (stereo partly specified)
inactive: [1] 64.3% | [4] 39.8% | [6] 65.2%
active: [2] 78.2% | [3] 85.1% | [5] 72.8%

COc1ccc(C2SC(N)=Nc3c2c(C)nn3C(=O)c2ccccc2O)cc1 (stereo unspecified)
inactive: [1] 15.9% | [2] 10.1% | [3] 40.5% | [4] 5.85% | [5] 49.1% | [6] 29.4%

FC(F)(F)C1(F)C(F)(F)C(F)(F)C(F)(F)C(F)(F)C1(F)F
inactive: [1] 16.3% | [2] -39.1% | [3] -4.95% | [4] -96.2% | [5] -24.1% | [6] 27.9%

COc1c(OC(C)=O)c(OC(C)=O)cc2c1-c1ccc(OC)c(=O)cc1C(NC(C)=O)CC2 (stereo unspecified)
inactive: [1] 1.65% | [2] -1.35% | [3] 15.8% | [4] 1.35% | [5] -33.3% | [6] 8.35%

O=C(Nc1ccccc1C(=O)N/N=C/c1ccccc1Cl)c1ccccc1Cl
inactive: [1] -36.5% | [2] -14.1% | [3] 5.1% | [4] -25.9% | [5] 0.25% | [6] 4.1%

Cc1ccccc1C(=O)OC1CCCCC1
inactive: [1] 9.2% | [2] -13.1% | [3] -9.65% | [4] -39.5% | [5] 9.8% | [6] 5.7%

CC(=O)CC(=O)Nc1ccc(C(=O)O)c(O)c1
inactive: [1] -14.2% | [2] -18.9% | [3] 8.4% | [4] -1.45% | [5] 32.1% | [6] -1%
